For 40 molecules, AC50 and outcome results are on record in PubChem BioAssay (EPA / NIEHS).

The source made the active and inactive calls. The calls were made as follows: active = hit-call score of the fitted dose curve at least 0.9, where 1 is the maximum; inactive = score below 0.9.

Sequence of Heat shock factor protein 1 (Homo sapiens) (Q00613 whole entry, looked up): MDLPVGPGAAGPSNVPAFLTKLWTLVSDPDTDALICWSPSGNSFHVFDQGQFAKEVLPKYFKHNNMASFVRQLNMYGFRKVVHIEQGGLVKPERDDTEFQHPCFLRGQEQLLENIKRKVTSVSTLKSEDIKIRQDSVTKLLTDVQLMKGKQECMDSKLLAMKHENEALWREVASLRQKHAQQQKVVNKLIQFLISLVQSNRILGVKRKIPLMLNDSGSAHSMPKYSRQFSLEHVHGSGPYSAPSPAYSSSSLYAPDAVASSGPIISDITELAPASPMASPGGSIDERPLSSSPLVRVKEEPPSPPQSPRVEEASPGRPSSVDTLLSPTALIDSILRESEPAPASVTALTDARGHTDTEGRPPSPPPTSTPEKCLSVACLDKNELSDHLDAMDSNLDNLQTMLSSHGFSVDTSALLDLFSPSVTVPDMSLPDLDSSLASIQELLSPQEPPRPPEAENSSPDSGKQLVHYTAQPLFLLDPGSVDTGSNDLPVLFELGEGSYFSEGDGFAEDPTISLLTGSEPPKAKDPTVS

This experiment has as its target Heat shock factor protein 1 (Homo sapiens) (UniProt Q00613). Put plainly: ATG_HSE_CIS: Attagene CIS-FACTORIAL HepG2 Assay for human Heat Shock Transcription Factor 1 (HSE) (AID 2282953). Particulars: HepG2 HSE cis-reporter, Attagene RNA transcription; actives raise or lower the signal. On the procedure: ATG_CIS is a cell-based, multiplexed-readout assay that uses HepG2, a human liver cell line, with measurements taken at 24 hours after chemical dosing in a 24-well plate.ATG_HSE_CIS is one of 52 assay component(s) measured or calculated from the ATG_CIS assay. It is designed to make measurements of mRNA induction, a form of inducible reporter, as detected with fluorescence intensity signals by Reverse transcription polymerase chain reaction (RT-PCR) and Capillary electrophoresis technology.Data from the assay component ATG_HSE_CIS was analyzed into 1 assay endpoint. This assay endpoint, ATG_HSE_CIS, was analyzed with bidirectional fitting relative to DMSO as the negative control and baseline of activity. Using a type of inducible reporter, measures of mRNA for gain or loss-of-signal activity can be used to understand the reporter gene at the transcription factor-level as they relate to the gene HSF1. Furthermore, this assay endpoint can be referred to as a primary readout, because this assay has produced multiple assay endpoints where this one serves a reporter gene function. To generalize the intended target to other relatable targets, this assay endpoint is annotated to the dna binding intended target family, where the subfamily is heat shock protein.
Human liver HepG2 cells are transiently transfected with multiple reporter transcription units (MRTUs) in 6-well plates using FuGene 6 reagent (Roche; 3 ml FuGene/1 mg DNA). The MRTU constructs are regulated by a cis-regulating element (promoter). […] A major difference between the CIS and TRANS system is that in CIS activities of endogenous TFs are measured, whereas the TRANS assay evaluates changes in activities of exogenous, chimeric NR-Gal4 proteins. […] At the end of 24 hour incubation, total RNA was isolated using TriZol reagent (Invitrogen). The isolated RNA is then reverse-transcribed using oligo(dT) primer and Mo-MLV reverse transcriptase (Invitrogen) with DNAse I (Ambion) treatment for 30 min. The one-tenth of the produced cDNA was amplified by PCR using Taq DNA polymerase (Invitrogen) and two reporter sequence-specific primers. The PCR products were fluorescently labeled by primer extension with 6-arboxyfluorescein (6-FAM) 5'-labeled reporter sequence-specific primer (2 min at 95 C, 20 s at 68 C and 10 min at 72 C) and these products were digested with 5U of HpaI (New England Biolabs) for 2h at 37 C. The fragments were purified using Qiaquick PCR columns (Qiagen), analyzed on an ABI 3130xL genetic analyzer (Applied Biosystems) with peak positions identified by using a set of X-rhodamine (ROX)-labeled MapMarker1000 molecular weight standards (BioVentures). The raw capillary electrophoresis data was processed using Attagraph software (Attagene).
For `CC(C)N(C(=O)CCl)c1ccccc1`, the AC50 is 52.4 µM (active). On to `CCCSP(=S)(OCC)Oc1ccc(Cl)cc1Cl` (stereo not given), for which the call was inactive. On the same count and under the same terms, to `CCOP(=S)(OCC)SCS(=O)(=O)C(C)(C)C` belongs “inactive”; to `O=C(CBr)c1ccc(O)cc1`, “inactive”; to `NC(=O)c1ccc(N)nc1`, “inactive”. The same measure, in the same setting: to `c1cc[c]([Sb]([c]2ccccc2)[c]2ccccc2)cc1` belongs “inactive”; to `CNC(=O)N(C)c1nc2ccccc2s1`, “inactive”. On the same count and under the same terms, the result for `Oc1cc(Cl)c(Cl)cc1Cl` reads “inactive”; that for `CCCCN(CCCC)C(=S)[S-].CCCCN(CCCC)C(=S)[S-].[Ni+2]`, “inactive”; that for `OCCCCO`, “inactive”.

Regarding `CCOc1ccc(N)cc1`, the molecule was called inactive.

`CC(=O)C(F)(F)C(F)(F)F`: the molecule was called inactive. In the case of `COc1ccccc1N`, the molecule was called inactive. Regarding `BrCC(Br)c1ccccc1` (stereo not given), the result was inactive. In the case of `CCOP(=S)(OCC)OP(=S)(OCC)OCC`, the molecule was called inactive. Regarding `Cc1cc(C(C)(C)c2ccc(O)c(C)c2)ccc1O`, the AC50 is 39.5 µM (active). Consider `CCOP(=S)(OCC)SCSc1cc(Cl)ccc1Cl`, for which the molecule was called inactive. Same read-out and setting: to `CC(C)(C)c1ccc(CCOc2ncnc3ccccc23)cc1` belongs “inactive”; to `Cc1c([N+](=O)[O-])c(C)c([N+](=O)[O-])c(C(C)(C)C)c1[N+](=O)[O-]`, “inactive”. On to `O=C(CCl)Nc1ccccc1`, for which the AC50 was 49 µM (active). Regarding `CC(=Cc1ccccc1)[N+](=O)[O-]`, the AC50 is 4.41 µM (active). `CC(C)(c1ccccc1)c1cc(-n2nc3ccccc3n2)c(O)c(C(C)(C)c2ccccc2)c1`: the result was inactive.

Turning to `NC(=O)CCl`, the call was inactive.

For `CC(C)(c1ccc(O)c(-c2ccccc2)c1)c1ccc(O)c(-c2ccccc2)c1`, the result was inactive. Still for that read-out and setting: the result for `C=CCN=C=S` reads “inactive”; that for `C[N+](C)(C)Cc1ccccc1`, “inactive”; that for `CCCCC(CC)C(=O)Cl` (stereo not given), “inactive”.

For the molecule `CC(C)(C)c1ccccc1O`, the result was inactive. On the same count and under the same terms, the result for `Cc1cc(C)cc(C)c1` reads “inactive”. Same read-out and setting: the result for `O=C(O)c1cc(I)cc(I)c1I` reads “inactive”; that for `C=CC(Cl)CCl` (stereo not given), “inactive”. For the molecule `CC(C)CC(C)(c1ccc(O)cc1)c1ccc(O)cc1`, the AC50 is 17 µM (active).

For `O=C(NC(=O)c1c(F)cccc1F)Nc1cc(Cl)c(F)c(Cl)c1F`, the molecule was called inactive.

Turning to `CCOP(=O)(OCC)OC(=CCl)c1ccc(Cl)cc1Cl`, the molecule was classed as inactive. Same read-out and setting: the result for `O=S(=O)(Oc1ccc(Cl)cc1)c1ccc(Cl)cc1` reads “inactive”. As for `Cc1cc(Cl)ccc1O`, the outcome was inactive. On to `O=C(NC(=O)c1c(F)cccc1F)Nc1cc(Cl)c(Oc2ncc(C(F)(F)F)cc2Cl)c(Cl)c1`, for which the result was inactive. Regarding `CC(c1ccccc1)(c1ccc(O)cc1)c1ccc(O)cc1`, the AC50 is 17.7 µM (active). As for `O=C(Nc1ccc(Br)cc1)c1cc(Br)cc(Br)c1O`, the concentration at half-maximal activity (AC50) is 132 µM (active). Consider `N#Cc1ccccc1N`, for which the call was inactive.

As usually defined, the AC50 is the concentration giving half of the maximal activity seen.
